Results filed as inconclusive are left out. Activity calls are given as the source filed them. Calls come from the whole dose curve; as a rule, active = well fitted curve in the direction sought with a large enough effect in the repeat runs; inconclusive = weak or mixed curves; inactive = no such curve, though single readings can be large; an effect the other way counts as inactive or inconclusive.
Test system: not listed separately
Assay: qHTS assay to identify small molecule antagonists of the estrogen receptor alpha (ER-alpha) signaling pathway using the BG1 cell line - cell viability counter screen (AID 743081);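 note: compound given together with 17beta-estradiol as the ER stimulus; nearly all actives have a fitted effect of over 45% in size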
Conditions: BG1Luc4E2 viability, CellTiter-Fluor, 22 h; series mostly up to 70.3 µM; activity change, negative = cytotoxicity: at the top concentration
% is set by controls: 0 for no effect and ±100 for the full control effect.

Compound	activity change, negative = cytotoxicity	Potency
CCCCCCCCCCCCCCC1CO1 (stereo not drawn)	5.99% (inactive)	–
O=C(C(=O)c1ccc(Br)cc1)c1ccc(Br)cc1	-3.12% [at 32.5 µM] (inactive)	–
C=C(C)C(=O)OCCN(C)C	-1.38% [at 95 µM] (inactive)	–
CC(=O)N(O)CCCCCNC(=O)CCC(=O)N(O)CCCCCNC(=O)CCC(=O)N(O)CCCCCN	1.42% [at 32.5 µM] (inactive)	–
Nc1nc(N)c2nc(CNc3ccc(C(=O)N[C@@H](CCC(=O)O)C(=O)O)cc3)cnc2n1	6.65% (inactive)	–
N[C@H]1C(O)O[C@H](CO)[C@H](O)[C@@H]1O (stereo partly drawn)	-1.73% (inactive)	–
C=CC[N+]1([C@H]2C[C@H]3[C@@H]4CC[C@H]5C[C@H](OC(C)=O)[C@@H](N6CCCCC6)C[C@]5(C)[C@H]4CC[C@]3(C)[C@H]2OC(=O)CC)CCCCC1	24.2% (inactive)	–
OCC1CC2CC1C1CCC(CO)C21 (stereo not drawn)	0.338% (inactive)	–
Cn1c(=O)c2c(ncn2CC(O)CO)n(C)c1=O (stereo not drawn)	-2.58% [at 32.5 µM] (inactive)	–
CCOC(=O)CC(=O)c1cc(F)c(Cl)nc1Cl	4.97% [at 95 µM] (inactive)	–
O=C(O)COC(=O)Cc1ccccc1Nc1c(Cl)cccc1Cl	-2.09% [at 32.5 µM] (inactive)	–
CCCCCCCCCCCCCCCBr	-1.13% (inactive)	–
N#CCc1cccc(C(F)(F)F)c1	14.7% (inactive)	–
CCCCOC(O)CC (stereo not drawn)	0.137% (inactive)	–
C[C@H](CCC(=O)O)[C@H]1CC[C@H]2[C@@H]3[C@H](O)C[C@@H]4C[C@H](O)CC[C@]4(C)[C@H]3CC[C@]12C	–	inactive
CC[C@H](C)[C@H](N)C(=O)O	2.74% (inactive)	–
CCCCCCc1ccc(N)cc1	1.72% (inactive)	–
CC(C)NCC(O)COc1ccc(CC(N)=O)cc1 (stereo not drawn)	10.3% (inactive)	–

Compound	activity change, negative = cytotoxicity	Potency
COCCOCCOCCOCCOC	-8.65% (inactive)	–
C=C(C)C(=O)OC(C)C	6.15% (inactive)	–
N#CCCNCCC#N	5.97% [at 95 µM] (inactive)	–
NCCCOCCOCCOCCCN	-3.18% (inactive)	–
CC(=O)NCCCS(=O)(=O)O	–	inactive
Cc1ccc(C(N)=O)cc1N	5.21% (inactive)	–
O=C(O)C1CCC(C(=O)O)CC1 (stereo not drawn)	-2.92% (inactive)	–
CCOC(=S)SSC(=S)OCC	–	inactive
ClC(Cl)(Cl)c1ccc(C(Cl)(Cl)Cl)cc1	0.126% (inactive)	–
CCCCCCCCCO	5.05% (inactive)	–
CN(C)CCCOc1nn(Cc2ccccc2)c2ccccc12	-3.66% [at 32.5 µM] (inactive)	–
CCOC(=O)CC(C)C	8.43% (inactive)	–
FC(F)(F)C(F)(F)C(F)(F)C(F)(F)C(F)(F)C(F)(F)CCI	-5.42% (inactive)	–
CC(C(=O)O)c1ccc(-c2ccccc2)c(F)c1 (stereo not drawn)	–	inactive
CCCc1ccccc1	-6.8% (inactive)	–
Cc1ncsc1CCO	-3.66% (inactive)	–
N=C(N=C(N)N)N1CCOCC1	0.761% [at 32.5 µM] (inactive)	–

Target: Aromatase (Homo sapiens) (UniProt P11511)
Assay: qHTS assay to identify aromatase inhibitors (AID 743083); note: nearly all actives have a fitted effect of over 55% in size
Conditions: MCF-7 aro ERE, testosterone-driven ERE luciferase, 24 h; series mostly up to 70.3 µM; activity, negative = inhibition: at the top concentration

Chain of Aromatase (Homo sapiens) (P11511 whole entry, looked up): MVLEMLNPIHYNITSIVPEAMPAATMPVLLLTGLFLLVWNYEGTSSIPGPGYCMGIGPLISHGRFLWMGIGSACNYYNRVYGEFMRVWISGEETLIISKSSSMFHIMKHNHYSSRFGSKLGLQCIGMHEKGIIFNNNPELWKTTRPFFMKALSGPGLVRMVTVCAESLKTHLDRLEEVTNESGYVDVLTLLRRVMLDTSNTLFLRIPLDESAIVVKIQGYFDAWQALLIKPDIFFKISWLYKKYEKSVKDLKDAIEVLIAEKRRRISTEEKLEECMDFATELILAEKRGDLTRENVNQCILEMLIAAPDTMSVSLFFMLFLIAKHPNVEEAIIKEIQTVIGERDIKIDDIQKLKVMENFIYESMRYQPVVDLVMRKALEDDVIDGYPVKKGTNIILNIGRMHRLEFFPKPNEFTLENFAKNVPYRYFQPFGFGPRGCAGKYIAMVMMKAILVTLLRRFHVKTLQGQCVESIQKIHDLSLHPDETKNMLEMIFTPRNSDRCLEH

Compound	activity, negative = inhibition	Potency
CCCCCCCCCCCCCCC1CO1 (stereo not drawn)	8.98% (inactive)	–
O=C(C(=O)c1ccc(Br)cc1)c1ccc(Br)cc1	1.88% [at 32.5 µM] (inactive)	–
C=C(C)C(=O)OCCN(C)C	-6.45% [at 95 µM] (inactive)	–
CC(=O)N(O)CCCCCNC(=O)CCC(=O)N(O)CCCCCNC(=O)CCC(=O)N(O)CCCCCN	7.04% [at 32.5 µM] (inactive)	–
Nc1nc(N)c2nc(CNc3ccc(C(=O)N[C@@H](CCC(=O)O)C(=O)O)cc3)cnc2n1	–	inactive
O=C(NN1CCCC1)NS(=O)(=O)c1ccc(Cl)cc1	2.33% (inactive)	–
N[C@H]1C(O)O[C@H](CO)[C@H](O)[C@@H]1O (stereo partly drawn)	11.5% (inactive)	–
C=CC[N+]1([C@H]2C[C@H]3[C@@H]4CC[C@H]5C[C@H](OC(C)=O)[C@@H](N6CCCCC6)C[C@]5(C)[C@H]4CC[C@]3(C)[C@H]2OC(=O)CC)CCCCC1	-0.579% (inactive)	–
OCC1CC2CC1C1CCC(CO)C21 (stereo not drawn)	-5.79% (inactive)	–
Cn1c(=O)c2c(ncn2CC(O)CO)n(C)c1=O (stereo not drawn)	4.46% [at 32.5 µM] (inactive)	–
CCOC(=O)CC(=O)c1cc(F)c(Cl)nc1Cl	-12.8% [at 95 µM] (inactive)	–
O=C(O)COC(=O)Cc1ccccc1Nc1c(Cl)cccc1Cl	-3.75% [at 32.5 µM] (inactive)	–
CCCCCCCCCCCCCCCBr	11.7% (inactive)	–
N#CCc1cccc(C(F)(F)F)c1	13.8% (inactive)	–
CCCCOC(O)CC (stereo not drawn)	15.3% (inactive)	–
C[C@H](CCC(=O)O)[C@H]1CC[C@H]2[C@@H]3[C@H](O)C[C@@H]4C[C@H](O)CC[C@]4(C)[C@H]3CC[C@]12C	–	inactive
CC[C@H](C)[C@H](N)C(=O)O	-5.97% (inactive)	–

Compound	activity, negative = inhibition	Potency
COCCOCCOCCOCCOC	4.18% (inactive)	–
C=C(C)C(=O)OC(C)C	9.65% (inactive)	–
NCCCOCCOCCOCCCN	-0.202% (inactive)	–
CC(=O)NCCCS(=O)(=O)O	–	inactive
Cc1ccc(C(N)=O)cc1N	-6.72% (inactive)	–
O=C(O)C1CCC(C(=O)O)CC1 (stereo not drawn)	-4.97% (inactive)	–
Cc1ccccc1N=Nc1ccc(N=Nc2c(O)ccc3ccccc23)c(C)c1	-2.63% (inactive)	–
CCOC(=S)SSC(=S)OCC	–	inactive
CCCCCCCCCO	3.3% (inactive)	–
CN(C)CCCOc1nn(Cc2ccccc2)c2ccccc12	11.2% [at 32.5 µM] (inactive)	–
CCOC(=O)CC(C)C	15.3% (inactive)	–
FC(F)(F)C(F)(F)C(F)(F)C(F)(F)C(F)(F)C(F)(F)CCI	9.1% (inactive)	–
CC(C(=O)O)c1ccc(-c2ccccc2)c(F)c1 (stereo not drawn)	–	inactive
CCCc1ccccc1	17.9% (inactive)	–
Cc1ncsc1CCO	18.5% (inactive)	–
N=C(N=C(N)N)N1CCOCC1	9.97% [at 32.5 µM] (inactive)	–

Source: PubChem BioAssay (Tox21)
